GC-B act – GC-B (human) receptor activation; HEK293-GC-B cells, CNP EC30, cGMP TR-FRET; 0% at EC30 CNP, 100% saturating CNP; 0.11% of 370,000 active; AID 1920062; activation, % at 10 µM;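 active = activation at 10 µM reaching about 35% in either raw or pattern-adjusted values, limit read from the data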
V-ATPase pHluor – yeast V-ATPase proton transport regulation by pHLuorin. AID 504577. 0.37% of 350,000 active. S. cerevisiae, pHLuorin cytosolic pH fluorescence. response, % at 10 µM; in the data active = response mostly above about 7.3%, no sharp cut-off; inactive = mostly below about 5.4%; also: actives read high
Efflux pump inh – blocks antifungal efflux pumps in multiplex yeast assay; 0.44% of 330,000 active; inhibition, % at 10 µM; S. cerevisiae Candida pump triplex, Nile Red efflux; AID 485275;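 active = plate passing quality check with inhibition over a set limit, or well fluorescence over plate mean plus 4 SD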;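 also: Nile Red retained in pooled yeast measured as flow cytometry median fluorescence; 0% = buffer negative control and 100% = Enniatin B positive control; higher means more Nile Red kept so more efflux inhibition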
GC-A act – GC-A (human) enzyme activation | P16066 | activation, % at 10 µM | 0.14% of 370,000 active | HEK293 GC-A cells, cGMP TR-FRET, EC30 ANP; 0% at EC30 ANP, 100% saturating ANP; in the data active = activation above about 40%
Rce1 inhib – yeast Ras-converting enzyme inhibition | AID 2563 | calls only | 0.27% of 290,000 active | Q03530 | yeast membranes, quenched prenylated peptide cleavage fluorescence;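 active = fall in fluorescence gain of 50% or more versus controls, with final raw signal at or below 3038400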;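 also: plate controls were neutral control wells for no effect and wells lacking membranes for full effect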
NSD2 inh – inhibitors of human histone methyltransferase NSD2; AID 743445; inhibition, % at 12.5 µM; O96028; NSD2 peptide methylation, AlphaScreen, 120 min; 0.54% of 310,000 active; in the data active = inhibition above about 50%
* hit, by the source's call; i = inactive; . = not tested or not shown; + = active, no number. Hits are enriched below; roughly 1.6% of the tested compounds scored in any of these assays.

SMILES | GC-B act | V-ATPase pHluor | Efflux pump inh | GC-A act | Rce1 inhib | NSD2 inh
Cc1ccc(OCCOc2ccc(Cl)cc2Cl)c(Br)n1 | 2.0 | . | . | 36.7 | . | -2.0
Cn1c(CN2CCOCC2)c(C#N)c2ccccc21 | -0.1 | 3.8 | 0.1 | 4.4 | + | 0.9
CCSc1nnc(NC(=O)c2cccs2)s1 | 2.7 | 15.8* | 0.1 | 2.4 | i | -2.5
O=[N+]([O-])c1ccc(NCCCN2CCC(C(O)(c3ccccc3)c3ccccc3)CC2)cc1 | -16.7 | . | . | -22.9 | . | .
O=C(CCN1CCCC1)c1cccs1 | 0.3 | 1.7 | 0.1 | 50.4* | i | -1.6
O=[N+]([O-])c1cc(S(=O)(=O)N2CCCC2)ccc1NN=C1CCCCC1 | 3.8 | -3.2 | 1.9 | 1.8 | + | 15.7
COc1ccc(C(=O)OCCCN(C)C2CN(Cc3cn(Cc4ccccc4Cl)nn3)S(=O)(=O)C2)cc1OC (stereo not given) | -8.5 | . | . | -1.8 | . | .
Clc1ncnc2c1oc1ccccc12 | 34.0 | -3.1 | -0.1 | 53.2* | i | -4.1
CCN1C(=O)c2cccc3c(NC(=O)c4ccc(S(=O)(=O)N(C)C)cc4)ccc1c23 | 41.5* | -0.2 | -0.1 | 28.9 | i | -0.5
Clc1ccc(-c2nc3cnccn3c2Nc2ccc3c(c2)OCO3)cc1 | 39.5* | 0.3 | 0.0 | 40.9* | i | .
CC(C)CC(=O)Nc1nnc(CCc2ccccc2)s1 | 5.3 | 0.2 | 0.1 | 6.5 | i | -2.2
COc1ccc(S(=O)(=O)N2CCN(c3ccccc3)CC2)cc1OC | -1.8 | -1.3 | . | -6.0 | . | 0.2
CCOc1ccc(-n2cc(C(=O)Nc3cccc(C)n3)c3cc(OC)c(OC)cc3c2=O)cc1 | 36.5* | -3.6 | 0.2 | 25.9 | i | -3.5
O=C(/C=C/c1cn(-c2ccccc2)nc1-c1ccccc1)Nc1ccc(C(=O)O)cc1 | 2.1 | 7.8 | 0.3 | -3.5 | i | 0.2
Cc1csc(CNc2ncnc3ccc(-c4ccoc4)cc23)c1 | 36.7* | 0.8 | 0.2 | 35.6 | . | .
CCOC(=O)Cn1cc(CN2C(C(=O)OC)CN(Cc3ccc(F)cc3)CCS2(=O)=O)nn1 (stereo not given) | 5.1 | . | . | 1.1 | . | .
COc1cc2c(cc1OC)CN(Cc1ccccc1)CC2 | 2.7 | -3.6 | 0.1 | 0.5 | i | 0.8
CC(C)N1CCN(Cc2ccc(OCc3ccccc3)cc2)CC1CCO (stereo not given) | -3.3 | -1.7 | 0.1 | 5.8 | + | .
CCCCn1c(SCC(=O)c2ccc(O)cc2O)nc2cc(S(N)(=O)=O)ccc21 | -10.3 | -1.6 | -0.1 | -2.0 | i | 7.0
CCOC(=O)c1c(-c2ccccc2)oc2ccc(OCC(O)CNCCN(C)C)cc12 (stereo not given) | -11.2 | -10.4 | 0.1 | -11.1 | + | 6.6
CSCCCNC(=O)c1oc(=O)c2ccccc2c1-c1ccc(C)cc1 | -4.6 | . | . | -21.2 | . | 6.7
CCCCCCCCN1CN2Cc3cc(F)ccc3C2CS1(=O)=O (stereo not given) | 4.3 | . | . | 3.3 | . | .
O=C(CSc1nnc(-c2cccnc2)n1Cc1ccco1)Nc1cc(Cl)ccc1F | -13.3 | . | . | -5.8 | . | 1.1
Cc1ccc(S(=O)(=O)Nc2ccccc2C(=O)NCC2CCCO2)cc1 (stereo not given) | -1.8 | . | -0.1 | 3.0 | + | -1.2
COC(=O)c1c(N)n(CCCN2CCOCC2)c2nc3ccccc3nc12 | . | -5.0 | -0.1 | . | i | 1.9
SMILES | GC-B act | V-ATPase pHluor | Efflux pump inh | GC-A act | Rce1 inhib | NSD2 inh
CCCCOC(=O)C1=C(C)NC(=O)NC1c1ccccc1 (stereo not given) | -4.9 | -1.5 | 0.0 | -6.1 | i | -0.1
COc1cc([C@H]2c3[nH]c4ccccc4c3C[C@H]3C(=O)N4[C@@H](c5cc(OC)c(OC)c(OC)c5)c5[nH]c6ccccc6c5C[C@H]4C(=O)N23)cc(OC)c1OC | . | 2.0 | 0.3 | . | i | .
Clc1ccc(-n2c(SCc3cccc4ccccc34)nnc2-c2cccnc2)cc1 | -11.3 | . | . | -12.4 | . | 3.2
O=C1CCC[C@H]2C[C@H](NCc3cccs3)CC[C@]23CCCN13 | -3.0 | . | . | 2.0 | . | .
Cc1c[nH]c2cccc(-c3ccc(OCc4ccccc4)cc3)c12 | -1.3 | . | . | -0.1 | . | .
CCCC(=O)N1CCN(c2ccc(NC(=O)c3cc4ccccc4o3)cc2Cl)CC1 | -3.3 | 6.8 | 0.1 | 4.3 | + | .
CN(C)/C=N/c1c(C#N)cnn1-c1ncnc2sc(-c3ccccc3)cc12 | 5.3 | -0.8 | 0.0 | 11.8 | + | 1.0
CCCn1c(N)c(C(=O)CSc2nc(C)cs2)c(=O)[nH]c1=O | -1.2 | -0.5 | -0.1 | -0.7 | i | -1.9
Cc1ccc(NC2=NC(c3ccccc3)n3c(nc(C)cc3=O)N2)c(C)c1 (stereo not given) | 38.5* | 4.2 | -0.1 | 28.8 | i | 2.6
O=C(Oc1ccc2ccc(O)cc2c1)c1ccccc1F | . | . | . | . | . | 1.7
Oc1ccc(-c2[nH]ncc2-c2ccc(Cl)cc2)c(O)c1 | -3.2 | 2.2 | 0.0 | 49.4* | i | 1.5
Cc1ccccc1C(=O)NC(=S)Nc1ccc(S(=O)(=O)N2CCN(C)CC2)cc1 | . | 0.7 | 0.1 | . | i | 2.6
Cc1cccc2cc(C(=O)CS(=O)(=O)c3ccc(Cl)cc3)c(=O)oc12 | . | . | . | . | . | 1.3
Cc1ccc(-c2nc3ncccn3c2Nc2ccc3c(c2)OCCO3)cc1 | 44.1* | 0.2 | 0.2 | 41.4* | i | 15.8
O=C(CN1C(=O)CCC1=O)Nc1nc(-c2ccc(Cl)s2)cs1 | 0.8 | -3.2 | -0.3 | 54.0* | i | -1.0
COc1ccc(OC)c(S(=O)(=O)Nc2ccc(Oc3ccccc3)cc2)c1 | 1.0 | 13.4* | 0.0 | 2.2 | i | -1.6
Cc1ccc(C(=O)N(Cc2nc(-c3ccc(C)cc3)no2)C(C)C)cc1 | 0.2 | -0.5 | 0.1 | 2.7 | i | .
CCN(CC)C(=O)CC[C@H]1CC[C@]2(CCCN(Cc3cccnc3)C2)O1 | -1.1 | . | . | 3.7 | . | .
COc1ccc(CN(CCN2CCOCC2)C(=O)c2cccc(F)c2F)cc1OC | 3.2 | . | . | -2.9 | . | -14.9
COc1ccc(S(=O)(=O)N2CCN(c3cnccn3)CC2)cc1OC | 5.8 | 16.4* | -0.2 | -4.7 | . | 0.1
COc1cccc(NC(=O)Nc2c(-c3ccc(F)cc3)nc3ncccn23)c1 | 7.5 | . | . | 3.5 | . | .
Clc1ccc(CN2CCc3c([nH]c4ccccc34)C2)cc1Cl | -3.1 | -1.7 | 0.1 | -1.9 | + | -3.3
COCCN=C1S/C(=C\c2cc(C)n(-c3ccc(F)cc3F)c2C)C(=O)N1C | -29.5 | . | . | -23.4 | . | 1.4
COC(=O)Cc1c(C)c2ccc(OCc3nn[nH]n3)c(C)c2oc1=O | 3.3 | -2.3 | 0.1 | 4.0 | + | 0.2
CCc1cc(=O)oc2c3c(cc(OCC(=O)NCCCCCC(=O)O)c12)OC(C)(C)CC3 | 4.3 | -1.6 | 0.1 | 2.5 | + | -0.5
COc1ccc(NC(=O)c2cc3c(C)nn(-c4ccccc4)c3s2)cc1 | 3.1 | . | . | 12.5 | . | 6.8
O=S(=O)(c1ccc(F)cc1)N1CCN(CC(O)COCc2ccccc2)CC1 (stereo not given) | -3.1 | -1.2 | . | -2.1 | . | 2.8
